# Reference: ChEMBL document CHEMBL3988442, “University of Dundee, Small-Polar-MMV Screening Library” (2021)
# Values joined by “and” are separate entries in the source; they are usually repeats but may differ in a detail not shown here. Identical values can stand only once. For part of these data: Results with a measured potency or affinity are listed apart.
# Tests used:
# Set-up in all cases: scale not given: direction of the effect not stated beside the values
# [1] = molecular target: Protein translocase subunit SecA (Escherichia coli (strain K12)) (UniProt P10408); assay: Assay to Identify E. coli SecA ATPase Inhibitors; assay type: functional; conditions: 30 µM
# Sequence of Protein translocase subunit SecA (Escherichia coli (strain K12)) (P10408 whole entry): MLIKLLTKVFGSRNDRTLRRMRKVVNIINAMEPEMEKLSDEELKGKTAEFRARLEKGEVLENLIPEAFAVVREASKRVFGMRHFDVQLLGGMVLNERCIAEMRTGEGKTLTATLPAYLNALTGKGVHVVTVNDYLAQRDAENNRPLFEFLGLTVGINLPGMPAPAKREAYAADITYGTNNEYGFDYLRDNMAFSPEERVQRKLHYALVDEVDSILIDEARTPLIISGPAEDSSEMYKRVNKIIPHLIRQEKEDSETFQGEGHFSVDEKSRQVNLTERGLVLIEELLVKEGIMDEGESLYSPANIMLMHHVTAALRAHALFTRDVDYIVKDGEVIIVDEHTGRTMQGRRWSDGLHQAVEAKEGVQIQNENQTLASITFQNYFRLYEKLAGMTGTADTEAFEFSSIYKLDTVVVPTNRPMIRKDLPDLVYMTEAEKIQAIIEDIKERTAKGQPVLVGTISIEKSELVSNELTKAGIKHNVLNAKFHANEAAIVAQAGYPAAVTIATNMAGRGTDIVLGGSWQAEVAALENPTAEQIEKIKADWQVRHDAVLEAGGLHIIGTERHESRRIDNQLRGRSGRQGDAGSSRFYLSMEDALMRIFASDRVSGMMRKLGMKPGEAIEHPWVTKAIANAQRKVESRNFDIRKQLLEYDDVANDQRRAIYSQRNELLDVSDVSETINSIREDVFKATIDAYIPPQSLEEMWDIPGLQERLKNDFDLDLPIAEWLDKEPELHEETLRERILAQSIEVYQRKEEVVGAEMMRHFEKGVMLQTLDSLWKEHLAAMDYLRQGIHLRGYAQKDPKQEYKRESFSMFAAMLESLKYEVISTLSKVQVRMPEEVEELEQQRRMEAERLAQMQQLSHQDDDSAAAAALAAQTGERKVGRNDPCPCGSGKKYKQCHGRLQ
# [2] = molecular target: T1, Ubiquitin-activating enzyme e1, putative (Leishmania donovani (strain BPK282A1)) (UniProt E9BSI1); assay: Leishmania donovani Ubiquitin Activating Enzyme (LdE1); assay type: functional; conditions: 30 µM
# T1 sequence (whole entry): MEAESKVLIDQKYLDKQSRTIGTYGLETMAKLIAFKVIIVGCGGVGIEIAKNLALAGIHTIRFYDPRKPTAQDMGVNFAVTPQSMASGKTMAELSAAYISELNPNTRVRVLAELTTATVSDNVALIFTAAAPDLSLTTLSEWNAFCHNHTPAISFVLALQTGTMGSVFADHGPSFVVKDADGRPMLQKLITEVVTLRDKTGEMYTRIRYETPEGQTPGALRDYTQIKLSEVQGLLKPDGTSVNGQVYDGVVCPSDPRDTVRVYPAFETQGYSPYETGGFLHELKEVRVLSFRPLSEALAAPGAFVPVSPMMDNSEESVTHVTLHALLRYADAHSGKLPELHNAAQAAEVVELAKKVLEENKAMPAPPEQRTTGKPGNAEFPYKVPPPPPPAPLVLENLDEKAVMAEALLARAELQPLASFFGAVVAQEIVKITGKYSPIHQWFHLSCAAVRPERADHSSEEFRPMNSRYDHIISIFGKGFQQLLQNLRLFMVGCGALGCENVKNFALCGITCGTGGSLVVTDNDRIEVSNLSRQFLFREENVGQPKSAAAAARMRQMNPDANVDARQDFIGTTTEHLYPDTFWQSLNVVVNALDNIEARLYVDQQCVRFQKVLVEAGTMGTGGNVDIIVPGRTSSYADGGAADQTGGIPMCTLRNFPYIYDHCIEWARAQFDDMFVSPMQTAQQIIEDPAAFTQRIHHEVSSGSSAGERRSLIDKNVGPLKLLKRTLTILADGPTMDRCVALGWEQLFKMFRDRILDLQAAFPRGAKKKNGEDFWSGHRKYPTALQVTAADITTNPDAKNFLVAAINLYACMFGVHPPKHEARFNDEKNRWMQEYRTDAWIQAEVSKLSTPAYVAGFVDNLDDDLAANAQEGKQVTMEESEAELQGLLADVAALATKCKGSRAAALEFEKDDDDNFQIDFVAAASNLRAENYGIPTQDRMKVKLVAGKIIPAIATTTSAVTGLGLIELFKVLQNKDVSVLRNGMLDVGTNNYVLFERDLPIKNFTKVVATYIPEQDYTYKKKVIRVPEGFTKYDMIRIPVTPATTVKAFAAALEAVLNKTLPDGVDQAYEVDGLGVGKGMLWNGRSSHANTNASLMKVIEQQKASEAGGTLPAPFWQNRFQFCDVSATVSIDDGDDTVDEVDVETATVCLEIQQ
# [3] = molecular target: AMP-activated protein kinase, AMPK (Homo sapiens) (UniProt P54646+O43741+P54619+Q9UGJ0+Q9Y478+Q13131+Q9UGI9); assay: AMP-dependent Kinase enzyme assay. An in vitro enzyme assay that detects ADP turnover that is directly proportional to AMPK activity. This uses naive AMPK that is activated during the assay with MK-8722; assay type: functional; conditions: 30 µM
# [4] = molecular target: Sialic acid-binding Ig-like lectin 9 (Homo sapiens) (UniProt Q9Y336); assay: Hs-Siglec9 ALPHAscreen SOP 20170721; conditions: 10 µM
# Sequence of Sialic acid-binding Ig-like lectin 9 (Homo sapiens) (Q9Y336 whole entry): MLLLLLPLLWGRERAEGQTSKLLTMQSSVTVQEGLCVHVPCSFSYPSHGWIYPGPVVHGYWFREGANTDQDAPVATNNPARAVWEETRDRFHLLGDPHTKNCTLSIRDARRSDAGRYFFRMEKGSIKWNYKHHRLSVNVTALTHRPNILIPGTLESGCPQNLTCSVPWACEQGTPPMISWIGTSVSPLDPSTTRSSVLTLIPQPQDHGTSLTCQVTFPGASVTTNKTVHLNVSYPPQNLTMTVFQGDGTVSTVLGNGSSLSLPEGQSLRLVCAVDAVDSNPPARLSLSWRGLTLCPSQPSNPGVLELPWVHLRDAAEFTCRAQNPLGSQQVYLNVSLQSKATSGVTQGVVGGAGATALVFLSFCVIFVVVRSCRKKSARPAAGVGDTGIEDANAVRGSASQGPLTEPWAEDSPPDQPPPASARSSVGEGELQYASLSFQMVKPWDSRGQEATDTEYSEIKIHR
# [5] = test system: Trypanosoma cruzi; assay: Trypanosoma cruzi phosphomannomutase and mannose-1-phosphate guanylyltransferase assay; assay type: functional; conditions: 10 µM
# [6] = molecular target: T2, Arginase-2, mitochondrial (Homo sapiens) (UniProt P78540); assay: in vitro enzyme assay to detect the production of urea directly proportional to the activity of Arginase II; assay type: functional; conditions: 33.3 µM; also: in the data most compounds retested in dose-response had high values
# T2 sequence (whole entry): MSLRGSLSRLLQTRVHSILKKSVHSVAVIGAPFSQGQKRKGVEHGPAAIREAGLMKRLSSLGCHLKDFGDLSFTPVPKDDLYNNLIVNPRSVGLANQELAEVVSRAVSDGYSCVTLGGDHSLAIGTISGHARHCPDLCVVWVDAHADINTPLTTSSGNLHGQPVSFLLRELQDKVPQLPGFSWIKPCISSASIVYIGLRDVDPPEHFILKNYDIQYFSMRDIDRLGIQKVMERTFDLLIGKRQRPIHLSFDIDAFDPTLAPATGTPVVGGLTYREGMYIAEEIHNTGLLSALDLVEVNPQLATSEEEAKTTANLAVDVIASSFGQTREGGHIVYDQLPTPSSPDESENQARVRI
# [7] = molecular target: T3, Proteasome subunit beta (Trypanosoma cruzi) (UniProt O96673); assay: Trypanosoma cruzi proteasome chymotrypsin-like activity (TcProtChymo) assay.; also: in the data most compounds retested in dose-response had high values; assay type: functional; conditions: 9.37 µM
# T3 sequence (whole entry): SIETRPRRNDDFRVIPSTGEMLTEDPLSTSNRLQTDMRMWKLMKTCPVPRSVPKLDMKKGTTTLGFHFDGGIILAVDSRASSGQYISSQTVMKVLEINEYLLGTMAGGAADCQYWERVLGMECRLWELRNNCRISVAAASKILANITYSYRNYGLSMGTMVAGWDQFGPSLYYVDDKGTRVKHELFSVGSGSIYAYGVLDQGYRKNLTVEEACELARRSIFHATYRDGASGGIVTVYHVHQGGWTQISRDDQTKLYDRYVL
# [8] = test system: N/A; assay: Trypanosoma cruzi proteasome luciferase counter-screen; assay type: functional; conditions: 9.37 µM
# [9] = species: Homo sapiens; assay: To identify inhibition of the IFN signalling (Jak-Stat) pathway via expression of an eGFP reporter gene under the control of an IFN-stimulated response element (ISRE) containing MxA promoter.; assay type: functional; conditions: 30 µM
# [10] = molecular target: T4, Tyrosyl-tRNA synthetase, putative (Trypanosoma cruzi (strain CL Brener)) (UniProt Q4DSP6); assay: Trypanosoma cruzi tyrosyl tRNA synthetase (TcYRS) _High Tyrosine SOP; assay type: functional; conditions: 30 µM; also: in the data most compounds retested in dose-response had high values
# T4 sequence (whole entry): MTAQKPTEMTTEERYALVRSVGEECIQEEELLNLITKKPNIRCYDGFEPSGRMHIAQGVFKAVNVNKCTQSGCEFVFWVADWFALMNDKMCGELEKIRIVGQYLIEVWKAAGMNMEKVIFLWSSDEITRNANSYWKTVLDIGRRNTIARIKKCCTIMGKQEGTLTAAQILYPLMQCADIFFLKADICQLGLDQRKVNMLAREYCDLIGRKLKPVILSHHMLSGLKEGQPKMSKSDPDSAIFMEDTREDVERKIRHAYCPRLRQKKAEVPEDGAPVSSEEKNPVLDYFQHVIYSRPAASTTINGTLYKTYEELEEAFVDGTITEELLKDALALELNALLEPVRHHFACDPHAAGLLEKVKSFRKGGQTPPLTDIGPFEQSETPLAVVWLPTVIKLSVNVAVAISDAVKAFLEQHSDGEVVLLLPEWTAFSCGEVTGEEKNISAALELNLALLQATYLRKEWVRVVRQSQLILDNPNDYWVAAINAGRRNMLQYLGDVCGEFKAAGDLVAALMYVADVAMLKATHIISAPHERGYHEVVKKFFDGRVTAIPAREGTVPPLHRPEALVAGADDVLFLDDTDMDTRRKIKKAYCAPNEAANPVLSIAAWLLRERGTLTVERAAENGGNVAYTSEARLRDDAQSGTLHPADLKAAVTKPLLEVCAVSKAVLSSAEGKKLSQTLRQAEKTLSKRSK
# [11] = molecular target: T4, Tyrosyl-tRNA synthetase, putative (Trypanosoma cruzi (strain CL Brener)); assay: Trypanosoma cruzi tyrosyl tRNA synthetase (TcYRS) SOP; assay type: functional; conditions: 30 µM
# [12] = molecular target: Chromo domain-containing protein 1 (Saccharomyces cerevisiae (strain ATCC 204508 / S288c) (Baker's yeast)) (UniProt P32657); assay: ScCHD-1 Enzyme Inhibition Assay; assay type: functional; conditions: 30 µM; also: in the data most compounds retested in dose-response had high values
# Sequence of Chromo domain-containing protein 1 (Saccharomyces cerevisiae (strain ATCC 204508 / S288c) (Baker's yeast)) (P32657 whole entry, the tested form may be a part): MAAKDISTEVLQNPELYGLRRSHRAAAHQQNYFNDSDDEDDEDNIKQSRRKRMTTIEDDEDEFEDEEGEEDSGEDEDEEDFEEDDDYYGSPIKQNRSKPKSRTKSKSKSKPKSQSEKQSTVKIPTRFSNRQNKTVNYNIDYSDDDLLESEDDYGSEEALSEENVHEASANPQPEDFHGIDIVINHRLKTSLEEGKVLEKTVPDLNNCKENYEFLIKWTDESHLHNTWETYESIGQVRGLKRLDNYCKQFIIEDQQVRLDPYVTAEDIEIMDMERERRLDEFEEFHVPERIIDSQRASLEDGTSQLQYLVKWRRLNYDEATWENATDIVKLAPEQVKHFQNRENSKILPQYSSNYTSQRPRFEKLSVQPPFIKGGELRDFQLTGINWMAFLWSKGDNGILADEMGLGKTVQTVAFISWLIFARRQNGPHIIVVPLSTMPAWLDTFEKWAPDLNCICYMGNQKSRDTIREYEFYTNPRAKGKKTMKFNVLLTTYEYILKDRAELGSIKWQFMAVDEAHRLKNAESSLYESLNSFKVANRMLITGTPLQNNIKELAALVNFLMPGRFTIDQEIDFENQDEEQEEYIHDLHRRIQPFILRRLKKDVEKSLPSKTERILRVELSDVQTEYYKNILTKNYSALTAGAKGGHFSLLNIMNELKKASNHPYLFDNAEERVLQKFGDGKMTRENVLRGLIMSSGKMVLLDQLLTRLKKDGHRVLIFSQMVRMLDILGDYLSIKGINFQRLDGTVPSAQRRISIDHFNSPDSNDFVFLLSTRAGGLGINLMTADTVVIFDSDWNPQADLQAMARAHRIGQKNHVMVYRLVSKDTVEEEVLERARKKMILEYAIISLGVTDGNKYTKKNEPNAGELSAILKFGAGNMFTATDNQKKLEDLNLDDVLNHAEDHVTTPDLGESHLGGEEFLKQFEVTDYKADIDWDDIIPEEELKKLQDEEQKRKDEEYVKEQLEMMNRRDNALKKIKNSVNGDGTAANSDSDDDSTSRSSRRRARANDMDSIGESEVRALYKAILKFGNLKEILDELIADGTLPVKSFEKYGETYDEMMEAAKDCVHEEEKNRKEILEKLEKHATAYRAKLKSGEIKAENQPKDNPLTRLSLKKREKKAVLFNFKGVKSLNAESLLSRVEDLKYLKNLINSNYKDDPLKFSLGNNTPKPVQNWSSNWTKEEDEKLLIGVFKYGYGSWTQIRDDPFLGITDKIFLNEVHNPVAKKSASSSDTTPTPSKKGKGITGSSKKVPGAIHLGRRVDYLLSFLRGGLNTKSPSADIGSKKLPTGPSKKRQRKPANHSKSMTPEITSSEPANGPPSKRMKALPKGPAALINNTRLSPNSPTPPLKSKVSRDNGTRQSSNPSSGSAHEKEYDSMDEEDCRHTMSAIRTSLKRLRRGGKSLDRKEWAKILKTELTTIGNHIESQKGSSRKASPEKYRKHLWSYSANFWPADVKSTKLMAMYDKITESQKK
SMILES,Percent Effect [1],Percent Effect [2],Percent Effect [3],Percent Effect [4],Percent Effect [5],Percent Effect [6],Percent Effect [7],Percent Effect [8],Percent Effect [9],Percent Effect [10],Percent Effect [11],Percent Effect [12]
CCc1nc(CN2CCCN(C(=O)CCc3ccco3)CC2)cs1,-4.67%,8.86%,-0.445%,-5.08%,5.64%,-4.95%,56.6% and 53% and 44.8%,0.501% and 5.84%,3.92%,7.29%,15.2%,-32.7%
O=C(CC1CN(Cc2ccccc2)CCO1)Nc1ccccc1F (stereo unspecified),-4.53%,21.6%,-4.08%,3.88%,2.15%,4.17%,64.1% and 65% and 65.1%,32.6% and 32.9%,4.52%,8.91%,15.8%,-1.97%
Cc1ccc(CN(C)C(=O)CN2CC(n3cccn3)C2)o1,-6.67%,2.63%,17.5%,-1.07%,-1.46%,-4.73%,23.1% and 34.2% and 27.3%,20.4% and 19.7%,22.7%,-2.13%,-2.6%,-1.83%
CC(Cn1cccn1)NCc1csc(-c2ccccc2F)n1 (stereo unspecified),-1.44%,-5.41%,-14.2%,7.22%,3.87%,-4.41%,90.3% and 88.1% and 85%,59.5% and 61%,13.2%,1.48%,11.1%,-4.62%
Cn1cc(-c2cnc(N3CCOCC3)nc2)cc1C(=O)O,-3.79%,5.41%,2.15%,1.49%,5.08%,18.3%,100% (2×) and 98.7%,97.4% and 97.5%,5.61%,5.94%,11%,-7.1%
CCOCCCn1c(NC(=O)c2scnc2C)nc2ccccc21,-9.29%,-5.2%,-17.4%,23.1%,11.1%,4.27%,92.3% and 90% and 93.7%,69.6% and 70.1%,68.6%,7.77%,21.9%,72.8%
COc1cccc(-c2nc(C)c(C(=O)NC(CO)CCSC)s2)c1 (stereo unspecified),-3.43%,1.33%,7.43%,6.12%,-2.36%,-11.4%,30.1% and 33.3% and 30.7%,26.5% and 29.5%,15.6%,4.23%,7.69%,-7.42%
CCOc1cc(/C=C/c2ncc(C(=O)O)s2)ccc1O,-3.57%,11.4%,44.7%,0.0396%,-3.38%,4.95%,47.2% and 46.2% and 45.3%,10.5% and 16.9%,7.54%,4.17%,7.59%,-20.7%
